D1 potentiator = enhances dopamine response at the human D1 receptor; HEK293 TREx D1 cells, calcium flux, dopamine EC20 potentiation; potentiation, % at 10 µM; 0.036% of 360,000 active; AID 504651; in the data active = potentiation above about 30%; also: 0% is about no effect
Target sequence (P21728 whole entry, looked up): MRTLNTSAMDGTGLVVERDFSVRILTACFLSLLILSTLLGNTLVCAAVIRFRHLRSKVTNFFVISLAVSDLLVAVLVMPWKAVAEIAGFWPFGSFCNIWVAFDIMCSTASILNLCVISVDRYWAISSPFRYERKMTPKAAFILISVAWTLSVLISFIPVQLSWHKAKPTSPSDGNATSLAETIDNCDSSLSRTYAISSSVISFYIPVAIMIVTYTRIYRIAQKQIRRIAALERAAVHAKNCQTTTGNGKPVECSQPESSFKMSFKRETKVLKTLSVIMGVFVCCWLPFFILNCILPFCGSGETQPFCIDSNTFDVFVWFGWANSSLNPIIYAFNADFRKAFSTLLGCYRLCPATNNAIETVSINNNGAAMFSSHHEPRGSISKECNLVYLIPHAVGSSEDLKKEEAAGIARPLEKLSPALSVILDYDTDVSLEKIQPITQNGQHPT
TRHR enhancer = allosterically enhances the human TRH receptor; P34981; enhancement, % at 2 µM; TRHR cells, fluo-8 calcium fluorescence, EC20 TRH enhancement; 0.66% of 360,000 active; in the data active = enhancement above about 30%; also: 0% is about no effect
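Enhancer read-out: after compound pinning and an initial kinetic agonist-mode read, an EC20 of TRH (10 nM final) was injected and fluo-8 calcium signal (Ex 480/Em 530) followed at 1 s/cycle for 100 cycles in TRHR-expressing cells.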
D1 agonist = activates the human D1 dopamine receptor; activation, % at 2 µM; AID 504660; 1% of 360,000 active; P21728; HEK293 T-REx D1 cells, calcium flux, agonist mode; also: 0% is about no effect
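Inducible HEK293 T-REx D1 cells, force-coupled to calcium signalling, were plated at 4000 cells/well with tetracycline and held overnight at 30 C. After no-wash calcium dye loading, compound-evoked calcium rise over 180 s flagged agonists.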
TRHR ag = agonists of human TRH receptor; AID 493084; 0.18% of 360,000 active; TRHR cells, calcium flux fluo-8, FDSS agonist mode; activation, % at 2 µM; P34981; also: 0% is about no effect
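Read-out: compound-evoked intracellular calcium rise in TRHR cells, fluo-8 dye, kinetic FDSS fluorescence at 1 s/cycle following a 10-cycle baseline. Cells cultured overnight before dye loading (30 min–1.5 h, RT).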
Epigenetic reg = regulators of epigenetic silencing causing reporter derepression in mouse cells; 0.2% of 280,000 active; AID 1865; murine LDR cells, GFP reporter derepression, 30 h; Potency, µM (titrated, usually from 53.9 µM), for the others: at the highest dose GFP activation, actives largely listed as activators; active = well fitted activation curve with a large enough effect; also: potency is read from the fitted curve at half-maximal effect; % of control where 0% means no effect; nearly all actives have a fitted effect of over 60% in size
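Murine LDR cells carrying a silenced, genomically integrated CMV-driven GFP reporter were exposed to compound for 30 hours at 37 C. After PBS washes, GFP-positive cells (20–120 um objects) were counted by laser-scanning microplate cytometry.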
D1 antagonist = blocks dopamine activation of the human D1 receptor. HEK293 TREx D1 cells, calcium flux, dopamine EC80; stronger effect = lower value. activity change, negative = inhibition, % at 10 µM. 3.2% of 360,000 active; in the data active = activity change below about -30%; also: % is scaled to controls: 0 for no effect and ±100 for the full control effect
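Antagonism measured as reduced calcium response to an EC80 dopamine addition following 180 s compound pre-read; cells were inducible HEK293 Trex D1 plated overnight at 30 C, read kinetically at 1 cycle/sec.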
* = called active by the depositor; x = no result shown; [ ] = another dose, or the depositor's remark. A selection: hits, their analogues and other compounds. The true share with any hit is near 4.6%. Rule as the data show it, unless noted: active = activation above about 30%; inactive = the rest.

SMILES	D1 potentiator	TRHR enhancer	D1 agonist	TRHR ag	Epigenetic reg	D1 antagonist
CCOc1ccc(C(=O)NCCn2cc(SCC(=O)Nc3ccccc3)c3ccccc32)cc1	-3.5	7.4	0.9	-1.9	-1.1%	-0.1
COc1cccc(NC(=O)C2CCCN(c3ncnc4onc(-c5ccc(F)cc5)c34)C2)c1 (centres undefined)	-6.7	-5.3	3.0	0.7	1.1%	-14.4
CCc1ccc(NCc2cc3cc4c(cc3n(CC(=O)Nc3ccc(C)cc3)c2=O)OCO4)cc1	-2.4	-6.0	48.5*	-1.2	0.2%	2.2
CN(C)C(=O)c1ccc2c(c1)N(CC(=O)NCc1ccc(F)cc1)C(=O)C1CCCCN21 (centres undefined)	-2.1	1.6	5.0	0.0	-1.7%	-15.6
Cc1cc(=O)oc2cc(OCC(=O)N3CCCc4ccccc43)ccc12	-8.2	-9.6	2.0	-2.7	-1.0%	-35.1*
CC(C)Oc1ccc(/C=C(/NC(=O)c2ccccc2)C(=O)NC(Cc2ccccc2)C(=O)O)cc1 (centres undefined)	x	-3.0	1.7	0.1	x	-5.5
Cc1ccc(CNC(=O)C(C)OC(=O)c2ccco2)cc1 (centres undefined)	-3.1	-0.3	1.5	0.0	1.5%	-7.3
O=C(Nc1ccc(Cc2ccncc2)cc1)C1CCC(N2C(=O)C3CCCCC3C2=O)CC1 (centres undefined)	-5.8	1.0	9.0	0.2	0.0%	-38.6*
CN(CCc1cn[nH]c1)C(=O)CC1C(=O)NCCN1Cc1ccccc1C(F)(F)F (centres undefined)	-0.3	-2.8	3.1	-0.1	4.4%	-40.1*
CNC(=S)N/N=C1\C(=O)c2cccc3cccc1c23	0.5	0.1	0.5	-0.4	0.9%	-46.4*
Cc1ccccc1NC(=O)c1ccc(F)c(S(=O)(=O)N(C)C2CCCCC2)c1	-1.1	-6.6	12.6	0.2	1.3%	-14.6
c1cncc(-c2nc(NCCCn3ccnc3)c3ccccc3n2)c1	0.9	-6.0	0.0	-0.4	-4.4%	-38.3*
COc1ccc(CCC(=O)NCc2ccc3c(c2)CCN3C(=O)c2ccc(Cl)cc2)cc1	-1.1	-6.2	-0.7	-0.5	0.0%	-34.9*
COc1ccc(-c2[nH]ncc2/C=N\NS(=O)(=O)c2ccccc2)cc1OC	-4.9	14.0	1.5	0.1	-3.1%	13.4
CC1CC(C)(C)Nc2ccc(N=O)cc21 (centres undefined)	-4.3	11.3	2.5	-1.1	0.0%	-45.4*
CCN(CC)S(=O)(=O)c1ccc(NC(=O)COC(=O)CNS(=O)(=O)/C=C/c2ccccc2)cc1	-5.7	7.4	6.3	-1.0	-1.5%	-30.9*
Cc1cc(-c2ccc(C)c(S(=O)(=O)NC(c3cccs3)C(C)C)c2)on1 (centres undefined)	-1.5	-4.8	6.6	0.3	-2.4%	-26.0
CCOC(=O)c1c(NC(=O)c2ccccc2Cl)sc2c1CCc1ccccc1-2	-4.5	6.4	2.7	0.2	7.4%	-2.4
O=C(CSc1nc(=O)n(Cc2ccco2)c2c1CCC2)NCc1ccccc1	3.4	-5.9	-2.7	-0.6	3.4%	x
Cc1cc(NS(=O)(=O)c2ccc(NC(=O)COc3ccc(Br)cc3C)cc2)no1	-1.1	3.6	1.2	-1.1	-1.3%	4.1
COc1cccc2cc(C(=O)N(C)C3CCN(C)CC3)c(=O)oc12	-10.0	5.3	1.0	0.5	1.2%	-39.4*
COC(=O)/C(N=Nc1c(C)n(C)n(-c2ccccc2)c1=O)=C(\C)O	1.2	33.0*	0.6	-0.2	-1.0%	-8.7
CCN(Cc1ccccc1)Cc1c(O)ccc2c(=O)c(-c3ccccc3Cl)c(C(F)(F)F)oc12	2.0	-10.0	-1.5	-0.7	3.8%	-0.3
O=C(CN1C(=O)/C(=C/c2ccc(C(F)(F)F)cc2)Sc2ccccc21)NCCCN1CCOCC1	-9.3	7.1	16.4	4.2	x	-33.7*
Cc1ccc(Cn2cc(S(=O)(=O)c3cccc(Cl)c3)c(=O)c3cc(F)c(N4CCCCC4)cc32)cc1	-2.1	13.3	-1.0	0.6	-1.2%	0.2
SMILES	D1 potentiator	TRHR enhancer	D1 agonist	TRHR ag	Epigenetic reg	D1 antagonist
O=C(COc1ccccc1)Nc1ccc([N+](=O)[O-])cc1	-8.5	2.9	14.1	0.5	0.9%	-81.6*
Cn1c(=O)n(C/C=C/c2ccccc2)c(=O)c2c1nc1n2CCN1c1ccccc1	7.5	-1.1	4.2	-0.5	0.0%	-11.8
Cc1ccc(Cl)cc1NC(=O)c1cnn2c(C(F)F)cc(-c3ccccc3)nc12	1.4	16.8	5.5	1.3	2.3%	-8.5
Cc1ccc(C)c(S(=O)(=O)N2CCC3(CC2)OCCO3)c1	-3.0	1.0	35.9*	-0.1	x	10.0
CCCSC1=N/C(=C/c2ccsc2)C(=O)N1c1ccccc1	-13.4	-1.3	12.6	1.0	0.0%	-38.3*
O=C(O)c1ccc(Cl)c(NCc2cccs2)c1	-2.4	31.9*	0.3	0.1	x	4.8
O=C(O)CN1C(=O)/C(=C\c2cccc(OCc3ccccc3)c2)SC1=S	-10.9	-0.5	2.4	0.1	x	-1.6
O=c1[nH]c(CN2CCN(c3ccc(F)cc3)CC2)nc2ccccc12	-4.7	34.0*	-0.7	-0.4	-0.9%	-3.1
CN(C)c1ccc(/C=N/NC(=O)c2ccc3c(c2)OCO3)cc1	-3.2	2.1	1.8	-0.2	x	-30.1*
O=C(O)c1sccc1Oc1ccc(NS(=O)(=O)c2ccc(Cl)cc2)cc1	-3.9	3.2	3.0	-0.3	x	4.8
CCOc1ccc(-n2c(C)nc3cc(C(=O)NC4CCCC4)ccc32)cc1	-3.9	2.9	0.5	-0.5	-1.1%	-0.1
C[n+]1ccccc1/C=C/c1ccc([N+](=O)[O-])cc1	3.9	-0.1	0.8	0.1	x	4.6
Cc1ccc(S(=O)(=O)N(CC(=O)Nc2cccc(N(C)S(C)(=O)=O)c2)c2ccc(Cl)c(Cl)c2)cc1	-12.1	2.5	3.5	1.6	2.6%	-32.3*
Cc1cc(C)c2c(N)c(C(=O)Nc3ccc(F)cc3)sc2n1	-2.1	4.1	0.5	-1.1	x	-2.3
N=C1/C(=C/c2coc3ccccc3c2=O)C(=O)N=C2SC(c3ccco3)=NN12	9.3	-2.3	16.0	6.1	1.9%	6.5
c1ccc(CN2CCN(CCOCCOc3cccc4ccccc34)CC2)cc1	-8.8	9.8	22.5	0.8	0.0%	-42.5*
Cc1ccc(C)c(NC(=O)CN2C(=O)COc3ccc(Cl)cc32)c1	-4.6	7.5	-0.1	-0.1	3.8%	-16.9
O=C1/C(=C\c2ccco2)SC(=S)N1C1CCCCC1	34.5*	9.1	2.2	0.4	x	23.4
Fc1ccc2c(c1)-c1c(cnc3cc(-c4ccc(Cl)cc4)nn13)CO2	0.1	1.6	-0.5	1.9	14.0%	-18.0
COc1cc(/C=C2\SC(=S)N(NC(=O)c3ccccc3OC)C2=O)ccc1O	9.8	6.7	48.5*	29.1	x	-7.2
COc1cccc(N2CCN(Cc3nc4ccccc4c(=O)[nH]3)CC2)c1	-1.9	2.1	2.3	0.2	0.1%	-61.8*
O=C(Nc1ccc(Cl)cc1)NC1CCCCC1Cc1ccco1 (centres undefined)	-9.3	-5.8	4.8	0.5	-1.2%	-34.4*

Bioassay records from PubChem.
